# Shown are actives, neighbours in structure and some others; about 11% of the full set was active somewhere.
# HPGD block: inhibitors of human 15-hydroxyprostaglandin dehydrogenase (HPGD); P15428; purified HPGD, NADH fluorescence kinetic, PGE2 substrate; Potency, µM, most hits filed as inhibitors; 150,000 tested, 4.3% active
# Target sequence (P15428 whole entry, looked up): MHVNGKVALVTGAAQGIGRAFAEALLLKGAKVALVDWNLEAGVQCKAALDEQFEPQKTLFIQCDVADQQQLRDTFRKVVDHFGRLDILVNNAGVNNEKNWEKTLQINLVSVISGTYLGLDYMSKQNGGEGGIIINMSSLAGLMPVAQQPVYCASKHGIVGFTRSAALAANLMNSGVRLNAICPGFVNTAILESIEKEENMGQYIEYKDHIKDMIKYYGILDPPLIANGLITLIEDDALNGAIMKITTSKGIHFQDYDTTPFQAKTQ
#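 NADH formation kinetics: reaction with 30 uM PGE2 and 1 mM NAD+ (final), 20 nM enzyme, Tris-HCl pH 8 with Tween 20, after 15 min compound preincubation at room temperature. Fluorescence change, last versus first of five reads.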
# PNC inhibitor: inhibitors of perinucleolar compartment assembly. PC3M PTB-GFP, PNC prevalence imaging, 16 h; active compounds read low. 140,000 tested, 3.1% active. activity change (PNC), negative = inhibition, % at 10 µM;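 active means readout at or below -70, meaning at least 70% loss of cells showing the perinucleolar compartment, a nuclear body marking cancer cells; inconclusive means readout between -30 and a set limit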
#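 Compounds are pinned in duplicate onto adhered PC3M cells stably expressing GFP-tagged PTB and incubated 16 h at 37 C. Cells are then fixed, nuclei stained with Hoechst, and PNC-positive cells counted.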
# KDM4E inh: inhibitors of human JMJD2E histone demethylase; B2RXH2; JMJD2E catalytic domain, FDH-coupled NADH fluorescence (FDH is formaldehyde dehydrogenase); Potency, µM (doses to about 57.1 µM), actives largely listed as inhibitors; 230,000 tested, 1.6% active; AID 2147; further: nearly all actives have a fitted effect of over 50% in size
# Target sequence (B2RXH2 1-337 limits assumed): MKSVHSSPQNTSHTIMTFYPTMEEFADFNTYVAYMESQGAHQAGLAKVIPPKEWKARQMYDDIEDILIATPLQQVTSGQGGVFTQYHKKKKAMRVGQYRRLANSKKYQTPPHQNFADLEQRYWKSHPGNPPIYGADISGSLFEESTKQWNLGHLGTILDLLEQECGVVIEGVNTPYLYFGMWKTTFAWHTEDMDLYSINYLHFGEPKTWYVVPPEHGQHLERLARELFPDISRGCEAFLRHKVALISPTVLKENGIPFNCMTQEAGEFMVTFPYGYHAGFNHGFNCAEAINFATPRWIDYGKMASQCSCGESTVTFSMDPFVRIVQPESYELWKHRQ
# ALDH1A1 block: inhibitors of human aldehyde dehydrogenase 1A1 | P00352 | Purified ALDH1A1, NADH fluorescence, propionaldehyde substrate | Potency, µM (titrated, usually from 75.3 µM), hits mostly inhibitors | 220,000 tested, 7.3% active | AID 1030
# Numbers stand for hits; . = inactive; ? = inconclusive; / = not tested or not shown; [ ] = another dose, or the depositor's remark. Unless noted, the call rests on the fitted dose curve; in most records, active means well fitted inhibition curve with a large enough effect (not every such curve was filed as active); inconclusive means small, poorly fitted or top-dose-only effect, or another doubt; inactive means no such curve, though single readings can be large or run the other way.
SMILES,HPGD block,PNC inhibitor,KDM4E inh,ALDH1A1 block
N/C(Cc1ccc(Cl)cc1)=N\OC(=O)c1cccc2ccccc12,?,.,.,?
CCCc1nc2c(nnn2Cc2ccccc2Cl)c(=O)[nH]1,/,/,.,.
CN(C)S(=O)(=O)c1ccc(Cl)c(NC(=O)COC(=O)c2ccc(O)cc2)c1,/,/,.,?
CCCN1CNc2c(c(=O)[nH]c(=S)n2CCc2ccc(OC)c(OC)c2)C1,/,/,.,.
CCOCC(=O)Nc1cccc(Br)c1,25µM,.,.,20µM
CCCC(=O)Nc1ccccc1NC(=O)c1ccc(OC)cc1,/,/,.,?
Cc1ccc(NC(=S)NNC(=O)Nc2ccccc2)cc1,/,/,.,2.24µM
O=C(O)CCS(=O)(=O)c1cc(Br)cc2c1N(C(=O)C1CC1)CC2,/,/,?,.
COc1ccc(-n2c(=O)c(C)nc3cncnc32)cc1,.,/,/,25µM
NC(=O)COC(=O)/C=C/c1cccc(Br)c1,/,/,.,.
COc1cc(C2C(C#N)=C(N)OC3=C2C(=O)CC(C)(C)C3)ccc1OCCN1CCOCC1 (centres undefined),/,/,.,/
COc1ccc(N=C(c2ccccc2)c2c(C)[nH]n(-c3ccccc3)c2=O)c(OC)c1,/,/,.,/
CC(C)CNS(=O)(=O)c1ccc2c(c1)OCCO2,32µM,.,.,.
O=C(NCc1cccnc1)/C(=C\c1ccc(-c2ccc(Br)cc2)o1)S(=O)(=O)c1ccccc1,.,?,?,3.5µM
COCCNC(=O)CSc1nnc(-c2ccccc2)c(-c2ccccc2)n1,/,/,.,22µM
COC(=O)c1c(-c2ccc(F)cc2)noc1N,.,-89.0,.,.
O=C(N/C=C/c1ccco1)NCc1ccccc1,/,/,?,22µM
O=C(NCc1cccs1)c1ccc2c(c1)OCCO2,25µM,?,.,.
O=C(c1ccc(CNS(=O)(=O)c2cccc(Cl)c2)cc1)N1CCCC1,/,/,.,.
Cc1nc2ccccc2c(=O)[nH]1,.,.,.,.
COc1ccc(S(=O)(=O)Nc2ccccn2)c(C)c1C,.,?,.,25µM
NC(=O)CN1C(=O)C(O)(CC(=O)/C=C\c2ccc3c(c2)OCO3)c2ccccc21 (centres undefined),/,/,.,?
C=CCOC(=O)c1cc(-c2ccc(/C=C3\C(=O)NC(=O)C(C#N)=C3C)o2)ccc1Cl,16µM,?,?,10µM
CCOC(=O)CN1C(=O)N[C@@H](c2ccco2)C(C(C)=O)=C1C,.,/,.[11.4 µM],.[13.5 µM]
COc1ccc(-n2nc(C(=O)NCc3ccco3)c3c4ccccc4n(C)c3c2=O)cc1,?,.,?,?
SMILES,HPGD block,PNC inhibitor,KDM4E inh,ALDH1A1 block
C=CCNC(=S)/C(=C(/[O-])c1ccc([N+](=O)[O-])cc1)[n+]1ccccc1,/,/,22µM,?
O=c1[nH]c(=O)n([C@@H]2C[C@H](O)[C@H](CO)O2)cc1I,.,/,.,.
Cc1nc(Nc2cccc(C(C)O)c2)c2nnn(Cc3ccccc3F)c2n1 (centres undefined),/,/,.,4.5µM
Cc1cccc(/C(N)=N/OC(=O)c2ccc(Cl)cc2Cl)c1,16µM,.,.,.
CN(C)c1ccc(/C=[N+](\[O-])C2N(c3ccccc3)C(=S)SC2(C)C)cc1 (centres undefined),.,.,.,22µM
COc1cc(/C=N/Nc2nn3cnnc3c3ccccc23)ccc1O,?,.,.,.
Cc1cccc(NC(=O)CNC(=O)COc2cc(F)ccc2[N+](=O)[O-])c1C,/,/,.,.
CCOc1ccc(Cc2noc3c2C(=O)CC(C)(C)C3)cc1OCC,/,/,.,11.2µM
CCc1ccc2[nH]c(=O)c(CN(Cc3ccccc3)Cc3nnnn3Cc3ccco3)cc2c1,.,?,?,13µM
O=C(/C=C/c1ccccc1[N+](=O)[O-])N1CCN(C(=O)c2ccco2)CC1,/,/,.,.
O=C(Nc1ccccc1)N1CCCC2(CCN(C(=O)c3cc(C(F)(F)F)cc(C(F)(F)F)c3)CC2)C1,.,/,/,.
N#C/C(=C\c1ccc(-c2cccc([N+](=O)[O-])c2)o1)c1nnc(N2CCOCC2)n1-c1ccccc1,/,/,.,7.94µM
CCOc1ccc(N2C(=O)CC(NCCNc3ccc(C(=O)c4cccs4)cc3)C2=O)cc1 (centres undefined),/,/,?,22µM
Cc1ccc(S(=O)(=O)NCc2ccc(C(=O)N3CCN(c4ccccn4)CC3)cc2)cc1,.,?,.,.
Oc1ccc(-c2csc(-c3cccnc3)n2)c(O)c1,/,/,.,.
Cc1onc(-c2ccccc2Cl)c1C(=O)Nc1ccc(-c2nnc3n2CCCCC3)cc1,16µM,?,.,.
Cc1nn(-c2ccc(S(=O)(=O)O)cc2)c(O)c1N=Nc1ccc(-c2ccc(N=Nc3ccc4c(S(=O)(=O)O)cc(S(=O)(=O)O)c(N)c4c3O)c(O)c2)cc1O.[Cu].[Cu],0.794µM,/,/,?
CC1(C)OC2CC(=O)OCC23C1CC(=O)C1(C)C3CC[C@@]2(C)[C@H](c3ccoc3)OC(=O)C3OC312 (some centres undefined),.,/,/,.
O=C1CCCc2oc3c(c21)CCCC3,/,/,.,?
c1ccc(Cc2nnc3sc(-c4cccnc4)nn23)cc1,14µM,?,.,11µM
Cc1ccnc(NS(=O)(=O)c2ccc(NC(=O)c3cc(-c4ccc(Br)cc4)nc4ccccc34)cc2)n1,.,.,?,.
CC(=O)Nc1ccc(NC(=O)COC(=O)c2c3c(nc4ccccc24)CCN(Cc2ccccc2)C3)cc1,/,.,.,7.1µM
N#CC1=C(S)N(c2ccccc2)C(c2cccs2)NC1=O (centres undefined),32µM,.,.,20µM
Cc1ccc(NC(=O)CSC2=C(C#N)C(c3ccco3)C3=C(CC(C)(C)CC3=O)N2)cc1 (centres undefined),.,.,.,13µM
CN(C(=O)CSc1nc2ccc(Br)cc2c(=O)n1Cc1ccco1)C1CCS(=O)(=O)C1 (centres undefined),/,/,.,13µM
SMILES,HPGD block,PNC inhibitor,KDM4E inh,ALDH1A1 block
CCCN1C(=O)c2cc(C(=O)NC3CCCCCC3)ccc2C1O (centres undefined),.,.,.,16µM
Cc1cc(C)n(CCc2nc(-c3ccc(F)cc3)cs2)n1,25µM,.,.,.
COc1ccc(N2CC(C)Cn3c2nc2c3c(=O)n(Cc3ccccc3)c(=O)n2C)c(OC)c1 (centres undefined),/,/,?,32µM
CC(C)CN(C(=O)COC(=O)c1ccc2c(c1)NC(=O)CS2)C1CCS(=O)(=O)C1 (centres undefined),?,?,.,39.8µM
C[N+]1(CCC(=O)c2ccco2)CC2CCC(CC2)C1 (centres undefined),.,/,/,.[13.5 µM]
CC(C)[C@H](NC(N)=O)C(=O)Nc1ccc(F)c(Cl)c1,/,/,.,.
CC(C)(C)c1ccc(C(=O)N2CCC(=O)N(C(COCc3ccccc3)Cc3ccccc3)CC2)cc1 (centres undefined),.,-115,.,?
O=C1C2=C(CCCC2)C(=O)N1CNc1ccccc1,/,/,.,.
O=C(NC1CC2CCCC(C1)N2Cc1cccs1)c1ccc([N+](=O)[O-])cc1 (centres undefined),/,/,.,.
N#C/C(=C\c1ccc(-c2cccc([N+](=O)[O-])c2)o1)C(=O)N1CCOCC1,/,/,.,.
Cc1cccc(/N=C/c2sc3ccccc3c2O)n1,/,/,?,.
O=C(N/N=C/c1ccccc1O)c1cc(-c2ccccc2)n[nH]1,.,/,/,.
Cn1c(=S)ccc2ccccc21,/,/,.,25µM
CSc1nc(C)cc(-n2cc(F)c(=O)[nH]c2=O)n1,14µM,.,.,.
